Compounds with a hit are over-represented: about 11% of the library has one in this group of screens.
HCV inh – inhibitors of hepatitis C virus infection; Potency, µM (top dose mostly 41.8 µM), most hits filed as inhibitors; 340,000 compounds, 3.4% hits; Huh7.5.1 HCVcc-Cre infection, luciferase reporter, 44 h
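Luciferase read-out (15 sec integration) after a 15 min room-temperature substrate step quantifies HCVcc-Cre infection. Cells, 1,000 per well, had compound added 4 h post-plating, then virus at ~0.5 moi, and were cultured 44 h.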
Pf growth 48h – inhibits P. falciparum growth in the first generation, 48 h; 310,000 compounds, 5.9% hits; AID 504832; P. falciparum luciferase growth in erythrocytes, 48 h; Potency, µM (titrated, usually from 28.7 µM), most hits filed as inhibitors
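Firefly luciferase activity from engineered P. falciparum reports growth; inhibitors lower the luminescent signal. Cultures contained 2% hematocrit erythrocytes at 0.1% final parasitemia.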
AMA1 RON2 block – inhibitors of Plasmodium falciparum AMA1-RON2 interaction | Potency, µM (highest dose often 58.2 µM), hits mostly inhibitors | 360,000 compounds, 0.2% hits | AlphaScreen AMA1-biotinylated RON2 peptide binding | AID 720542; further: nearly all actives have a fitted effect of over 45% in size
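AMA1 (3D7) with his tag at 25 nM final met compounds first, then biotinylated RON2 peptide at 25 nM; detection used donor plus acceptor beads, 10 µg/mL apiece, read by AlphaScreen after 30 min at room temperature.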
Pf growth 96h – P. falciparum growth inhibition at 96 hour, primary screen for plastid delayed-death inhibitors. Potency, µM (series often up to 28.7 µM), hits mostly inhibitors. 320,000 compounds, 6.9% hits. P. falciparum luciferase reporter growth, 96 h
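Readout is luminescence from an integrated firefly luciferase in P. falciparum. Red cells, 2% hematocrit and 0.05% parasitemia final, were cultured with compound through two parasite generations (96 hours) at 37 C, 5% CO2.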
Large screens that a line does not name were inactive. The call rests on the fitted dose curve; in most records, active means well fitted curve in the direction sought with a large enough effect; inconclusive means small, poorly fitted or top-dose-only effect, or another doubt; inactive means no such curve, though single readings can be large; an effect the other way counts as inactive or inconclusive.

CCOc1nc2cccc(C(=O)O)c2n1Cc1ccc(-c2ccccc2-c2nn[nH]n2)cc1	Pf growth 48h inconclusive, Pf growth 96h 2.1µM (no result: HCV inh, AMA1 RON2 block)
O=C(Cn1cc([N+](=O)[O-])cn1)Nc1ccn(Cc2c(F)c(F)c(F)c(F)c2F)n1	none (no result: Pf growth 48h)
CSc1c(CC(=O)Nc2ccc(F)cc2)n(Cc2ccccc2)c2ccccc12	Pf growth 48h 7.4µM, Pf growth 96h 13µM
O=C1CSC(c2ccccn2)N1c1ccc(C(F)(F)F)cc1 (centres undefined)	Pf growth 48h 2.9µM, Pf growth 96h inconclusive
CC(=O)c1ccc(N2CCCC2)c(F)c1	none (no result: AMA1 RON2 block, Pf growth 96h)
CC(=O)Nc1c(-c2ccccc2)c2cc(Br)ccc2[nH]c1=O	Pf growth 96h inconclusive
N#CC(C#N)=C(N)Nc1cccc(Cl)c1	none
CN(c1ccccc1)c1nc(N)c([N+](=O)[O-])c(N2CCCC2)n1	HCV inh inconclusive
Cc1sc(N2CCN(S(=O)(=O)c3ccc4c(c3)NC(=O)CO4)CC2)nc1-c1ccccc1	Pf growth 48h inconclusive, Pf growth 96h 9.3µM
COc1ccc(/C=C2\Sc3ccc(C(=O)N4CCc5ccccc5C4)cc3N(C)C2=O)cc1	Pf growth 96h inconclusive (no result: AMA1 RON2 block)
Cc1cccc(N(C(=O)CCC(=O)Nc2cccnc2)C(C(=O)NC2CCCC2)c2ccncc2)c1 (centres undefined)	Pf growth 48h inconclusive, Pf growth 96h 12µM
Cc1ccc(C2c3[nH]c4ccccc4c3C[C@H]3C(=O)N(c4ccccc4C(=O)N4CCC(C(=O)O)CC4)C(=O)N23)cc1 (some centres undefined)	Pf growth 48h 12µM, Pf growth 96h 5.9µM
Cc1oc(-c2ccc(Cl)cc2)nc1CN1CCCC(C(=O)NCCCN2CCCC2=O)C1 (centres undefined)	HCV inh inconclusive, Pf growth 96h inconclusive (no result: Pf growth 48h)
Cc1cccc(S(=O)(=O)NC(=O)C2(C)CCN2C(=O)CCC2CCCC2)c1 (centres undefined)	none (no result: HCV inh, Pf growth 48h, Pf growth 96h)
Cc1sc(NC(=O)c2ccco2)c(C(c2ccncc2)N2CCOCC2)c1C (centres undefined)	Pf growth 48h 10µM, Pf growth 96h inconclusive
O=C(CCNC(=O)C1CCN(S(=O)(=O)c2ccc(F)cc2)CC1)NCc1ccncc1	none
O=[N+]([O-])c1ccc(S(=O)(=O)c2ccccc2)nc1	HCV inh inconclusive, Pf growth 48h 2.9µM, Pf growth 96h 1.7µM
CCn1cc(C(=O)N2CCN(c3ccccc3F)CC2)c(=O)c2ccc(C)nc21	none
CC(C)c1nnc(NC(=O)CCC2CCCCC2)s1	none
N#CC1(NC(=O)CSc2nnc(C3CC3)n2C2CC2)CCCCC1	none
c1ccc(CC2CCN(C3=Nc4cccc5cccc3c45)CC2)cc1	HCV inh 11µM, Pf growth 48h inconclusive, AMA1 RON2 block inconclusive
COc1ccc(NC(=O)C2CCCN(C(=O)Nc3cccc(OC)c3)C2)cc1 (centres undefined)	Pf growth 96h inconclusive
COc1cc2[nH]c(=O)n(CCCC(=O)N3CC=C(c4ccccc4)CC3)c(=O)c2cc1OC	Pf growth 48h inconclusive
O=C(CSc1nnc(CCCN2C(=O)c3cccc4cccc(c34)C2=O)n1-c1ccccc1)NCCCO	Pf growth 48h inconclusive
COCCNC(=O)C1CCC(CNS(=O)(=O)c2ccc3c(c2)CC(C)N3C(=O)C2CC2)CC1 (centres undefined)	Pf growth 96h 11.7µM
CCOC(=O)N/N=C/c1ccc(N(CC)CC)cc1O	HCV inh 3.5µM, Pf growth 48h inconclusive, Pf growth 96h 4.1µM
COc1ccc(-c2csc3ncnc(N4CCN(S(=O)(=O)c5ccc(Cl)s5)CC4)c23)cc1	HCV inh 10µM, Pf growth 48h inconclusive, Pf growth 96h inconclusive
CC(=O)c1cnc(Oc2cc(Cl)ccc2Cl)nc1C	none
CCC1CN(C(=O)N2CCC(C(=O)NCc3ccco3)CC2)c2cc(C)ccc2O1 (centres undefined)	HCV inh inconclusive, Pf growth 96h 13µM
COCc1c(C(=O)N2CCN(S(=O)(=O)c3ccccc3Cl)CC2)oc2ccccc12	HCV inh inconclusive, Pf growth 48h 12µM, Pf growth 96h inconclusive
CCN1CCN(CC(=O)Nc2cc(S(=O)(=O)N3CCCCC3)ccc2Cl)CC1	none (no result: Pf growth 48h, Pf growth 96h)
CCOC(=O)c1cc(-c2ccc(OC)cc2)nc2c1c(C)nn2CCC#N	HCV inh inconclusive, Pf growth 48h 5.2µM (no result: Pf growth 96h)
O=S(=O)(NCC1(N2CCOCC2)CCCCC1)c1ccc(Cl)cc1C(F)(F)F	Pf growth 48h inconclusive, Pf growth 96h inconclusive
CCOc1ccc(CCNC(=O)c2cccc(S(=O)(=O)N3CCCC3)c2)cc1OCC	HCV inh inconclusive, Pf growth 48h 12µM, Pf growth 96h inconclusive
COc1ccc([N+](=O)[O-])cc1N(CC(=O)O)S(C)(=O)=O	none
CCN1CCC(Nc2ccnc3cc(Cl)ccc23)CC1	Pf growth 48h 0.0329µM, Pf growth 96h 0.0041µM
CCCCn1nnnc1C1(C)CCC(=O)N1CCCN1CCOCC1 (centres undefined)	none (no result: HCV inh, Pf growth 48h, Pf growth 96h)
COc1ccc(S(=O)(=O)Nc2ccc(C)cc2)cc1N(C)S(=O)(=O)c1ccc(Cl)cc1	HCV inh 8.9µM, Pf growth 48h 2.9µM
O=C(Nc1ccccc1-c1nc2ccccc2[nH]1)c1sc2ccccc2c1Cl	none (no result: AMA1 RON2 block)
Cc1ccc(CNC(=O)CCSCc2ccccc2F)cc1	none (no result: Pf growth 48h)
COc1cc(C(=O)NCC2CCCN2S(=O)(=O)c2cccs2)cc(OC)c1OC (centres undefined)	Pf growth 48h 11.7µM, Pf growth 96h inconclusive
COc1ccc(NC(=O)C(=O)N/N=C/c2cccnc2)c(OC)c1	Pf growth 96h inconclusive
CCCN(CC(=O)Nc1ccccc1OC)C(=O)c1cc(-c2ccccc2)nn1-c1ccccc1	HCV inh 11µM, Pf growth 48h inconclusive, Pf growth 96h inconclusive
O=[N+]([O-])c1ccccc1/C=N\N1CCN(c2ccccc2)CC1	AMA1 RON2 block 22µM
Cc1cc(C(=O)O)c2ccccc2n1	Pf growth 96h inconclusive (no result: Pf growth 48h)
Cc1nc2c(Br)cc(Br)cc2cc1O	Pf growth 96h inconclusive (no result: Pf growth 48h)
Cc1cc(-c2ccccc2)nc(N(C)NC(=O)C2CC2)c1S(C)(=O)=O	none
COc1ccc(CCN2CC(O)=C(c3nc(C)cs3)C2=N)cc1OC	none
CCCCN(C)CCN1C(=O)C2C(C(=O)Nc3ccc(Cl)cc3)C3C=CC2(O3)C1C(=O)NC1CCCCC1 (centres undefined)	HCV inh inconclusive, Pf growth 48h 10µM
CCOC(OCC)c1cc2ccccc2cn1	none (no result: Pf growth 48h, Pf growth 96h)
COc1ccc(NC(=O)c2ccc(S(=O)(=O)N3CCOCC3)cc2)c(OC)c1	Pf growth 96h 4.65µM
Cc1cc(N2CCN(S(=O)(=O)c3ccccc3)CC2)nc2c(C)cccc12	HCV inh inconclusive, Pf growth 96h 13.1µM
CCN(CC)c1ccc(/C=N/Nc2nc(C)cc(=O)[nH]2)c(O)c1	HCV inh 4µM, Pf growth 48h 1.9µM, Pf growth 96h 1.9µM
CCN(CC)CCN(CC(=O)N(C1CCCCC1)C1CCCCC1)C(=O)c1ccco1	none
CCOC(=O)c1c(C)[nH]c(C(=O)CN2C(=O)NC(C)(c3ccc4ccccc4c3)C2=O)c1C (centres undefined)	Pf growth 48h inconclusive, Pf growth 96h 5.2µM (no result: HCV inh)
COc1ccc(CCNC(=O)c2cc3c(=O)n4ccccc4nc3n(CC3CCCO3)c2=N)cc1 (centres undefined)	HCV inh inconclusive (no result: Pf growth 48h, Pf growth 96h)
COc1ccc(N2C(=O)CCC(C(=O)NCc3ccccn3)C2c2ccc(OC)c(OC)c2)cc1 (centres undefined)	Pf growth 96h 4.65µM
COc1cccc(CNC(=O)C2Cc3cc(S(=O)(=O)N4CCCC4)ccc3N2C(C)=O)c1OC (centres undefined)	Pf growth 96h 15µM
